The nature of experiment [1]: P-glycoprotein substrates identified in KB-3-1 adenocarcinoma cell line, qHTS therapeutic library screen (AID 1346986). Further: nearly all actives have a fitted effect of over 60% in size. The note with it: KB-3-1 parental cells viability, CellTiter-Glo, 72 h; at 44.5 µM (top of the series). Summed up: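 Viability read by CellTiter-Glo after 72 h compound exposure in dose-response of KB-3-1 and KB-8-5-11 (P-gp-high) cells. Hits needed AC50 < 10 uM, >50% maximum response and curve class -1.1 to -2.4. Cherry-picks retested ± tariquidar, including pcDNA/MDR-19 HEK-293 pair.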
Background: In qHTS, concentration-response curves come from the screen itself.

The nature of experiment [2]: P-glycoprotein substrates identified in KB-8-5-11 adenocarcinoma cell line, qHTS therapeutic library screen (AID 1346987). Further: nearly all actives have a fitted effect of over 65% in size. Summed up: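 Compounds are pinned in dose-response onto KB-8-5-11 cells (500 cells/well, colchicine-free medium) and left 72 h at 37 degree C. CellTiter-Glo luminescence then yields AC50 values.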
The nature of experiment [3]: NS1 protein of Zika virus - qHTS assay to identify small molecule inhibitors in human HEK 293 cells (AID 1347053). Further: nearly all actives have a fitted effect of over 55% in size. Further: potency means the concentration at half of the fitted maximal effect. Summed up:
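Readout was TR-FRET using paired anti-NS1 antibodies after 24 h infection of HEK 293 cells with ZIKV MR766 (MOI = 0.5). Compound preceded virus by 1 h; reduced signal reflects lower NS1 expression.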

Experiment [4] in a line: qHTS of pediatric cancer cell lines to identify multiple opportunities for drug repurposing: Primary screen for TC32 cells (AID 1347089). Further: nearly all actives have a fitted effect of over 60% in size. Summed up: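 TC32 cells, 500-1,000/well in growth medium, compound-treated 48 h at 37 °C; viability from CellTiter-Glo luminescence. Primary screen: MIPE 11-point (0.78 nM–46 µM final), NPC 8-point (0.59 nM–46 µM final); confirmatory at 11-point dilutions.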

The nature of experiment [5]: qHTS of pediatric cancer cell lines to identify multiple opportunities for drug repurposing: Primary screen for SJ-GBM2 cells (AID 1347091). Further: potency means the concentration at half of the fitted maximal effect. Put shortly: (§1)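 Cell viability, CellTiter-Glo luminescence; 500-1,000 cells/well, 8- or 11-point titration, 48 h compound exposure at 37 degrees C, 5% CO2. Controls: DMSO neutral, bortezomib 2.3 µM final as positive.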
The nature of experiment [6]: qHTS of pediatric cancer cell lines to identify multiple opportunities for drug repurposing: Primary screen for A673 cells (AID 1347092). Further: nearly all actives have a fitted effect of over 45% in size. Further: potency means the concentration at half of the fitted maximal effect. Summed up: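 A673 cells (500-1,000 cells/well) were treated 48 hours at 37 degrees C with compounds at 11-point (0.78 nM to 46 µM) or 8-point (0.59 nM to 46 µM) dilutions. Viability read by CellTiter-Glo luminescence; concentration-response curves fitted.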

Experiment [7] in a line: qHTS of pediatric cancer cell lines to identify multiple opportunities for drug repurposing: Primary screen for SK-N-MC cells (AID 1347093). Further: potency means the concentration at half of the fitted maximal effect. Summed up:
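Metabolically active cells were quantified by ATP-dependent luminescence (CellTiter-Glo, 15 min at room temperature) following 48 h treatment. Cells had been plated at 500-1,000 per well and settled for 5 h beforehand.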

A short description of experiment [8]: qHTS of pediatric cancer cell lines to identify multiple opportunities for drug repurposing: Primary screen for BT-37 cells (AID 1347094). Further: potency means the concentration at half of the fitted maximal effect. Summed up:
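ATP-based luminescence (CellTiter-Glo) quantifies viability after a 48-hour exposure. Compounds are dosed across 8 or 11 final concentrations; DMSO and 2.3 µM bortezomib serve as controls.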

A short description of experiment [9]: qHTS of pediatric cancer cell lines to identify multiple opportunities for drug repurposing: Primary screen for DAOY cells (AID 1347090). Further: nearly all actives have a fitted effect of over 55% in size. Further: potency means the concentration at half of the fitted maximal effect. Put shortly: as §1
Experiment [10] deals with Atrial natriuretic peptide receptor 1 (Homo sapiens) (UniProt P16066). The experiment is described as follows: Natriuretic polypeptide receptor (hNpr1) antagonism - Pilot screen (AID 1347049; calls by dose curve;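 further: HEK293 cells with hNpr1 and GloSensor cGMP luciferase stimulated by 0.1 nM hNppA; agonist-evoked cGMP luminescence read 20 min after hNppA addition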). Put shortly:
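Receptor antagonism read as cGMP-dependent luminescence in hNpr1/pGS-40F HEK293 cells: pre-read after 30 min compound exposure, post-read 20 min after hNppA agonist at 0.1 nM final, all at room temperature, protected from light; A-71915 titration as control.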

Experiment [11] addresses Atrial natriuretic peptide receptor 2 (Homo sapiens) (UniProt P20594). The experiment is described as follows: Natriuretic polypeptide receptor (hNpr2) antagonism - Pilot subtype selectivity assay (AID 1347050; calls by dose curve). Summed up: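 Antagonist mode: compounds (LOPAC1280, seven 1:5 dilutions) added 30 min before 1 nM hNppC stimulation of hNpr2-HEK293 cGMP-sensor cells; luminescence read before and 20 min after agonist at ambient temperature.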

In experiment [12] the target is T1, Tyrosine-protein phosphatase non-receptor type substrate 1 (Homo sapiens) + Leukocyte surface antigen CD47 (Homo sapiens) (UniProt P78324+Q08722). In words: CD47-SIRPalpha protein protein interaction - LANCE assay qHTS validation (AID 1347057; active means well fitted curve in the direction sought with a large enough effect in the signal ratio, with a control signal flat, not every such curve was filed as active; the % refers to the signal ratio). Summed up:
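Inhibition of soluble CD47/SIRPalpha ectodomain association by titrated compounds, measured as 665/615 nm time-resolved FRET ratio after sequential 30 min room-temperature incubations.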

Experiment [13] concerns the target T1, Tyrosine-protein phosphatase non-receptor type substrate 1 (Homo sapiens) + Leukocyte surface antigen CD47 (Homo sapiens). In words: CD47-SIRPalpha protein protein interaction - HTRF assay qHTS validation (AID 1347058; active means well fitted curve in the direction sought with a large enough effect in the signal ratio, not every such curve was filed as active; the % refers to the signal ratio). Put shortly:
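Soluble extracellular domains (6His-CD47, Avi-tag-biotinylated SIRPalpha) in PBS pH 7.4 with 0.05% IGEPAL CA-630. Compounds were preincubated 30 min at RT with CD47 and anti-His-Eu, then SIRPalpha and SAV-XL665 were added. TR-FRET 665/615 ratio.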
(In TR-FRET formats the signal depends on donor and acceptor labels being close together.)

Experiment [14] has the same target. In words: CD47-SIRPalpha protein protein interaction - Alpha assay qHTS validation (AID 1347059).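 Further: bead proximity luminescence from CD47 binding SIRPalpha after compound preincubation with SIRPalpha.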 Summed up:
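AlphaScreen signal between CD47-His (12.5 nM) and biotin-SIRPalpha (25 nM) soluble extracellular domains, bead-captured via Ni-NTA and streptavidin. Compounds, in 7-point titrations, met SIRPalpha 30 min before CD47; PBS pH 7.4 with 0.05% IGEPAL.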

The target in experiment [15] is Parathyroid hormone/parathyroid hormone-related peptide receptor (Homo sapiens) (UniProt Q03431). In words: qHTS for PTHR1 Agonists: Optimization Screen against the NCGC LOPAC library (AID 1347079).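 Further: GloSensor cAMP luminescence in HEK-293 GP2 cells expressing human PTHR1 with IBMX.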 Put shortly: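 HEK-293 GP2 cells, PTHR1 + GloSensor cAMP; 3000 cells/well, o/n. Luciferin + IBMX 0.5mM each (stock), 1 hr 37C. Cpd titration, 1 hr 37C. Lum after 15 min RT. Ctrl M-PTH(1-15) top 10uM.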

Experiment [16] is described as follows: Identifying Small Molecule Inhibitors of Pancreatic Cancer Stem Cells (SN12C, Adherent) (AID 1259358).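 Further: potency means the concentration at half of the fitted maximal effect; cell survival measured after 48 h of compound exposure.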 Summed up: (§2)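 Cytotoxicity read by CellTiter-Glo luminescence after 48 h compound exposure at 37C; percent activity scaled between DMSO-treated cells and cell-free wells. Spheroid formats used cells pre-formed 14 days in stem cell media on hydrogel.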
The nature of experiment [17]: Identifying Small Molecule Inhibitors of Pancreatic Cancer Stem Cells (SN12C, Spheroid) (AID 1259360). Further: potency means the concentration at half of the fitted maximal effect. The note with it: Potency: SN12C spheroid viability. Summed up:
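Adherent (2D) versus sphere (3D) formats; spheres generated 14 d in SCM beforehand. Compound transferred by pin tool after 4 h, 48 h incubation, CellTiter-Glo endpoint.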

The nature of experiment [18]: Identifying Small Molecule Inhibitors of Pancreatic Cancer Stem Cells (Panc1, Adherent) (AID 1259362). Further: potency means the concentration at half of the fitted maximal effect. The note with it: viability. Put shortly: as §2

“And” between values parts separate entries of the source, which are not always exact repeats. Equal entries are not always repeated. Results filed as inconclusive are left out. The source made the active and inactive calls. Unless noted, the call rests on the fitted dose curve; in most records, active means well fitted curve in the direction sought with a large enough effect; inconclusive means small, poorly fitted or top-dose-only effect, or another doubt; inactive means no such curve, though single readings can be large; an effect the other way counts as inactive or inconclusive.

T1 sequence (P78324 whole entry, looked up, the tested form may be a part): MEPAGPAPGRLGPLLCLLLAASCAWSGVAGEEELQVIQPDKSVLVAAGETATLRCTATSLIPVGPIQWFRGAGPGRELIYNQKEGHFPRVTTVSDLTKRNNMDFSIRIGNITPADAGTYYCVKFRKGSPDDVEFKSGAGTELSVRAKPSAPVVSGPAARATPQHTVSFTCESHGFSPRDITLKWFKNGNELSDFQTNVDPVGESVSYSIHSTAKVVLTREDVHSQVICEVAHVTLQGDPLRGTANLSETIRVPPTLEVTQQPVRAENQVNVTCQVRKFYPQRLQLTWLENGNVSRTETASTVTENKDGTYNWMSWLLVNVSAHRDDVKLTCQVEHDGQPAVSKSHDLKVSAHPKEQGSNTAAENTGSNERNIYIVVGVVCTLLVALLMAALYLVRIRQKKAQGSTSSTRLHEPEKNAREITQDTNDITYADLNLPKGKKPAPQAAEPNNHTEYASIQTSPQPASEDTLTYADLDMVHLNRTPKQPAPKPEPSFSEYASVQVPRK
T1 sequence (Q08722 whole entry, looked up, the tested form may be a part): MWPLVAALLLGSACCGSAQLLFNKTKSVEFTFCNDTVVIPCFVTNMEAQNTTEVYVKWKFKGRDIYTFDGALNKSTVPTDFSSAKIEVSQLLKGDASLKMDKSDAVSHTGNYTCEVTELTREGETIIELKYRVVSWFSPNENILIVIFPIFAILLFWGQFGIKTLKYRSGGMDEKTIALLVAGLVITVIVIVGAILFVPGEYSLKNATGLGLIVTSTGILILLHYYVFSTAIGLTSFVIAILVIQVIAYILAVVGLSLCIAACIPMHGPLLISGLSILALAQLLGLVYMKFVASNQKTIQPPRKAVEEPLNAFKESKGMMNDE
Chain of Atrial natriuretic peptide receptor 1 (Homo sapiens) (P16066 whole entry, looked up): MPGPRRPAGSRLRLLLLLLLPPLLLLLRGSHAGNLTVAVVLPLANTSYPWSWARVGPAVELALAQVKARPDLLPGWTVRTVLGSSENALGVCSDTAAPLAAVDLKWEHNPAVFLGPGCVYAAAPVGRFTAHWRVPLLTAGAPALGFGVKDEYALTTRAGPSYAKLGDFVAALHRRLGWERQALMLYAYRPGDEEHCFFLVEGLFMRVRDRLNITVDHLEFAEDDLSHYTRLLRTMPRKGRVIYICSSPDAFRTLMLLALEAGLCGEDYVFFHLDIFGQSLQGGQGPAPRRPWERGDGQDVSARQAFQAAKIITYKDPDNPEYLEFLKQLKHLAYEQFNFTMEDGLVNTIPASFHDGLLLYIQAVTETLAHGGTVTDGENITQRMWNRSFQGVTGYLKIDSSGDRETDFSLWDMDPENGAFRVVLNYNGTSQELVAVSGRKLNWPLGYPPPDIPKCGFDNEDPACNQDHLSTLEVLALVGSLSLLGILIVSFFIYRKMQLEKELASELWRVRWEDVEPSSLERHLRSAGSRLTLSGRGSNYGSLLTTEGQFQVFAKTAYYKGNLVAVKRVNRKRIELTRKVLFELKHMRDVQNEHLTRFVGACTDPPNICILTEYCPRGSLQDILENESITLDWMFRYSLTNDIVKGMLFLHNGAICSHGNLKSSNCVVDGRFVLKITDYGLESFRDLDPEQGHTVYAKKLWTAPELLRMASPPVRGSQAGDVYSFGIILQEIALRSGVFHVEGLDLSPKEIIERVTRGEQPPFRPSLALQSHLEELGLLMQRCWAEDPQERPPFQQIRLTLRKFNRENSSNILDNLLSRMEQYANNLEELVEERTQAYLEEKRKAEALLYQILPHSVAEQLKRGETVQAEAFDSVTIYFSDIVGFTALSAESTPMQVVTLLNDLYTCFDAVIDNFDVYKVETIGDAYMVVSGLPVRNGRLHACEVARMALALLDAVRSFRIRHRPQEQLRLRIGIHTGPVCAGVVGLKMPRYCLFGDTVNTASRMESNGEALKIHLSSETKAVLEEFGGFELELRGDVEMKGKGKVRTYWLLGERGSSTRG
Chain of Parathyroid hormone/parathyroid hormone-related peptide receptor (Homo sapiens) (Q03431 whole entry, looked up): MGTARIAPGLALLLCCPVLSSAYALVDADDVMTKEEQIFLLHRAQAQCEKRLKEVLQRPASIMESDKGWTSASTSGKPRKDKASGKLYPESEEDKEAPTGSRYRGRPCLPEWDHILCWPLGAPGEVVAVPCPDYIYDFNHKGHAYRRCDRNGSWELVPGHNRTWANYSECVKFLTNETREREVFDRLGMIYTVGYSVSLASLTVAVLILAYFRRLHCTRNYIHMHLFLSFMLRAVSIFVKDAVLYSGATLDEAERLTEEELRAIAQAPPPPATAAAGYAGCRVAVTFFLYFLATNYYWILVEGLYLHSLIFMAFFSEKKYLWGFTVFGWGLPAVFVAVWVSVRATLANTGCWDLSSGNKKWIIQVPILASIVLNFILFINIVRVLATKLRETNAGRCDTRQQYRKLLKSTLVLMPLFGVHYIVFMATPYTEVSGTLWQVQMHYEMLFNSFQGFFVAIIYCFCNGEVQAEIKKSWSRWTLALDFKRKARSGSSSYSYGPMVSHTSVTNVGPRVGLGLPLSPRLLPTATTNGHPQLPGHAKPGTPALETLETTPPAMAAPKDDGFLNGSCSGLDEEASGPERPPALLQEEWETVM
Chain of Atrial natriuretic peptide receptor 2 (Homo sapiens) (P20594 whole entry, looked up): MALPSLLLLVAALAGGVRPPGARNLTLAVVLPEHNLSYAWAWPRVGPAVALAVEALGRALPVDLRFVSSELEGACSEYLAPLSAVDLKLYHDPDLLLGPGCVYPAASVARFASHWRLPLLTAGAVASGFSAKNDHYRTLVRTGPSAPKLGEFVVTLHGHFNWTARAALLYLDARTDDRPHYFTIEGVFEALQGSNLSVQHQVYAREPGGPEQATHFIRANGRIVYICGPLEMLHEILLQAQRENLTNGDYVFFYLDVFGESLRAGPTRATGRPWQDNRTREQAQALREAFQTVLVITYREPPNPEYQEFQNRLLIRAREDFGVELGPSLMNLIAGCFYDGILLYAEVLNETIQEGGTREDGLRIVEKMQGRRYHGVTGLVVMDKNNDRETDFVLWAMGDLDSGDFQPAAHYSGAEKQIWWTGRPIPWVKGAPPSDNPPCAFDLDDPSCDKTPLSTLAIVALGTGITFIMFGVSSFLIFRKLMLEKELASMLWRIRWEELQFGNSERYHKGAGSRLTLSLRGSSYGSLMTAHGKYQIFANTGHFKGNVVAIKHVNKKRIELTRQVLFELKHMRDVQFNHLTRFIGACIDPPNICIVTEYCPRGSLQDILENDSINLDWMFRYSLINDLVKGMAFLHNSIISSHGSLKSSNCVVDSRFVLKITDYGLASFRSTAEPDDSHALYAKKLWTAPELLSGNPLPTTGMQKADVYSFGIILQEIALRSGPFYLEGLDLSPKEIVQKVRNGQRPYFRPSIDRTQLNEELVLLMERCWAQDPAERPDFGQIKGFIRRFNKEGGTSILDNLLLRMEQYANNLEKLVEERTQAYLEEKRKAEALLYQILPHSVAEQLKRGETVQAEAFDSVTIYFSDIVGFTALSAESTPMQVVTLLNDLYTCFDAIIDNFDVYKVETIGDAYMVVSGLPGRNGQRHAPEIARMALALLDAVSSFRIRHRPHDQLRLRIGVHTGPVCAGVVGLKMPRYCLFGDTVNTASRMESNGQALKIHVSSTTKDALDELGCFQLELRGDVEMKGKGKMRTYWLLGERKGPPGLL

Consider `O=C(N[C@H](CO)[C@H](O)c1ccc([N+](=O)[O-])cc1)C(Cl)Cl`, for which the outcome in experiment [1] was inactive. For the same compound, the Potency result in [2], in experiment [3], in [4], in experiment [5], in [6] and in experiment [7] was “inactive” throughout. Further, the Potency result in experiment [8] was “inactive”.

With `NS(=O)(=O)c1cc2c(cc1Cl)NC(C(Cl)Cl)NS2(=O)=O` (centres undefined), the outcome in experiment [1] was inactive. The Potency entry in [2], in [3], in experiment [4], in [9], in experiment [5] and in experiment [6] was “inactive” in each case. The Potency entry in experiment [7] and in experiment [8] was “inactive” throughout.

For the compound `NC(=O)c1cccc(N)c1`, the result in experiment [1], in experiment [12], in experiment [13], in experiment [14] and in [15] was inactive. The Potency entry in [2], in experiment [10], in [11], in experiment [3], in [4] and in experiment [9] was “inactive” each time. Moreover, the Potency result in experiment [5], in [6] and in [8] was “inactive” throughout.

In the case of `CN1CCN(c2c(F)cc3c(=O)c(C(=O)O)cn4c3c2OCN4C)CC1`, the outcome in experiment [1] was inactive. Further, the Potency result in experiment [3], in experiment [4], in [9], in experiment [5], in experiment [6] and in experiment [7] was “inactive” throughout. In addition, the Potency entry in experiment [8] is “inactive”.

`O=C(O)c1cn(C2CC2)c2cc(N3CCNCC3)c(F)cc2c1=O`: the outcome in [1] was inactive. In addition, the Potency entry in experiment [2], in experiment [3], in experiment [9], in experiment [5], in [6] and in [7] was “inactive” throughout. Moreover, the Potency result in experiment [8] is “inactive”.

As for `COc1cc(NS(=O)(=O)c2ccc(N)cc2)nc(OC)n1`, in experiment [1], the outcome was inactive. The Potency result in experiment [2], in experiment [3], in [4], in experiment [9], in experiment [5] and in experiment [6] was “inactive” each time. Further, the Potency result in [7] and in [8] was “inactive” each time.

Consider `CCn1cc(C(=O)O)c(=O)c2cc(F)c(N3CCNCC3)cc21`, for which the outcome in experiment [1] was inactive. Moreover, the Potency entry in experiment [2], in [3], in experiment [5], in experiment [6], in experiment [7] and in experiment [8] was “inactive” throughout.

Consider `NC1(c2ccc(-c3nc4ccn5c(=O)[nH]nc5c4cc3-c3ccccc3)cc2)CCC1`, for which the Potency in experiment [16] was 26.4 µM (active); in [17], 23.5 µM (active); in experiment [18], 20.9 µM (active); in experiment [3], 9.35 µM (active); in experiment [9], 18.7 µM (active); in [5], 5.26 µM (active) and 13.3 µM (active). The Potency in experiment [6] was 14.8 µM (active) and 21.1 µM (active); in experiment [7], 332 nM (active) and 266 nM (active); in [8] it was 6.85 µM (active).

`CCC(=O)O[C@]1(C(=O)SCF)[C@H](C)C[C@H]2[C@@H]3C[C@H](F)C4=CC(=O)C=C[C@]4(C)[C@@]3(F)[C@@H](O)C[C@@]21C`: in experiment [1], the result was inactive. The Potency result in experiment [2], in experiment [3], in experiment [4], in [5], in experiment [7] and in experiment [8] was “inactive” each time.
